Data: PubChem BioAssay (NCATS)
Inconclusive results are not listed. Active and inactive are the calls of the source. The call rests on the fitted dose curve; in most records, active means well fitted curve in the direction sought with a large enough effect; inconclusive means small, poorly fitted or top-dose-only effect, or another doubt; inactive means no such curve, though single readings can be large; an effect the other way counts as inactive or inconclusive.

Legend:
[1] = target: ATP-dependent 6-phosphofructokinase (Trypanosoma brucei brucei) (UniProt O15648); assay: qHTS Assay to Find Inhibitors of T. brucei phosphofructokinase: hit validation (AID 492961);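 further: luminescence reports ADP formed as PFK phosphorylates fructose-6-phosphate with ATP; on the % scale 0 is the no-effect control and ±100 the full control effect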
Outline: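 Percent activity derived from corrected luminescence, normalized between 0x and 1x enzyme controls, then fitted to concentration-response curves. Conditions: 1.25 nM PFK, 0.1 mM ATP, 0.5 mM F6P, 45 min RT.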

[2] = qHTS profiling for inhibitors of Plasmodium falciparum proliferation (AID 504749); further: potency means the concentration at half of the fitted maximal effect;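 on activity, negative = inhibition: 0% = DMSO vehicle and full inhibition = artemisinin control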; on all read-outs here: nearly all actives have a fitted effect of over 60% in size; details: P. falciparum in erythrocytes, SYBR Green DNA, 72 h; for activity, negative = inhibition: at 28.7 µM (top of the series)
Outline: (§1)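 Quantitative HTS: compounds pinned into medium, infected erythrocytes added (0.3% parasitemia, 2.5% hematocrit), 72 h culture at 37 C under 5% CO2. Saponin/Triton lysis with SYBR Green I, overnight RT, then fluorescence read.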

3D7 = assay: as above; details: P. falciparum in erythrocytes, SYBR Green DNA, 72 h; series mostly up to 28.7 µM
Outline: as §1

AA1029 = assay: as above; details: P. falciparum in erythrocytes, SYBR Green DNA, 72 h; series mostly up to 28.7 µM
Outline: as §1

AS120 = assay: as above; details: P. falciparum in erythrocytes, SYBR Green DNA, 72 h; series mostly up to 28.7 µM
Outline: as §1

ATS189 = assay: as above; details: P. falciparum in erythrocytes, SYBR Green DNA, 72 h; series mostly up to 28.7 µM
Outline: as §1

CP185 = assay: as above; details: P. falciparum in erythrocytes, SYBR Green DNA, 72 h; series mostly up to 28.7 µM
Outline: as §1

CP211 = assay: as above; details: P. falciparum in erythrocytes, SYBR Green DNA, 72 h; series mostly up to 28.7 µM
Outline: as §1

CP217 = assay: as above; details: P. falciparum in erythrocytes, SYBR Green DNA, 72 h; series mostly up to 28.7 µM
Outline: as §1

CP238 = assay: as above; details: P. falciparum in erythrocytes, SYBR Green DNA, 72 h; series mostly up to 28.7 µM
Outline: as §1

CP252 = assay: as above; details: P. falciparum in erythrocytes, SYBR Green DNA, 72 h; series mostly up to 28.7 µM
Outline: as §1

CP262 = assay: as above; details: P. falciparum in erythrocytes, SYBR Green DNA, 72 h; series mostly up to 28.7 µM
Outline: as §1

CP265 = assay: as above; details: P. falciparum in erythrocytes, SYBR Green DNA, 72 h; series mostly up to 28.7 µM
Outline: as §1

CP286 = assay: as above; details: P. falciparum in erythrocytes, SYBR Green DNA, 72 h; series mostly up to 28.7 µM
Outline: as §1

Dd2 = assay: as above; details: P. falciparum in erythrocytes, SYBR Green DNA, 72 h; series mostly up to 28.7 µM
Outline: as §1

FAB9 = assay: as above; details: P. falciparum in erythrocytes, SYBR Green DNA, 72 h; series mostly up to 28.7 µM
Outline: as §1

N140 = assay: as above; details: P. falciparum in erythrocytes, SYBR Green DNA, 72 h; series mostly up to 28.7 µM
Outline: as §1

P94_40 = assay: as above; details: P. falciparum in erythrocytes, SYBR Green DNA, 72 h; series mostly up to 28.7 µM
Outline: as §1

TAB109 = assay: as above; details: P. falciparum in erythrocytes, SYBR Green DNA, 72 h; series mostly up to 28.7 µM
Outline: as §1

CP191 = assay: as above; details: P. falciparum in erythrocytes, SYBR Green DNA, 72 h; series mostly up to 28.7 µM
Outline: as §1

Chain of ATP-dependent 6-phosphofructokinase (Trypanosoma brucei brucei) (O15648 whole entry, looked up): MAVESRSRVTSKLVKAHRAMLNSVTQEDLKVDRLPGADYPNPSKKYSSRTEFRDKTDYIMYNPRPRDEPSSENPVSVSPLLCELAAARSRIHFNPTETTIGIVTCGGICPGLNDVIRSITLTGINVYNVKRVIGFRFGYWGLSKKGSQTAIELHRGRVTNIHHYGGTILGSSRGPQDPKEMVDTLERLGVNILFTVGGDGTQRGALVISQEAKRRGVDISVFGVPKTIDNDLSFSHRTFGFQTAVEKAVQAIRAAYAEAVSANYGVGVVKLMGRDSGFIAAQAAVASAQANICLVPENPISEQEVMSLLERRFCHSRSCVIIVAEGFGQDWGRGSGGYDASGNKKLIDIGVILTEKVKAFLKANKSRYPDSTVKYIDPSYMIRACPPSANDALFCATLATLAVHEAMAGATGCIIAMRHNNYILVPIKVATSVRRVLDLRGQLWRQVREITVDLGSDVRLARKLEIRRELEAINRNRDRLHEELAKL

Cc1cc2nc3c(=O)[nH]c(=O)nc-3n(CC(O)C(O)C(O)COP(=O)(O)O)c2cc1C (stereo not drawn)
inactive: Potency [1] | activity, negative = inhibition ([2]; parasite line A) -0.201% | activity, negative = inhibition ([2]; parasite line B) 1.68% | Potency (3D7) | Potency (AA1029) | Potency (AS120) | Potency (ATS189) | Potency (CP185) | Potency (CP211) | Potency (CP217) | Potency (CP238) | Potency (CP252) | Potency (CP262) | Potency (CP265) | Potency (CP286) | Potency (Dd2) | Potency (FAB9) | Potency (N140) | Potency (P94_40) | Potency (TAB109)

C[C@@H]1CCN(C(=O)[C@H](CCCNC(=N)N)NS(=O)(=O)c2cccc3c2NC[C@H](C)C3)[C@@H](C(=O)O)C1
inactive: Potency [1] | activity, negative = inhibition ([2]; parasite line A) 3.79% | activity, negative = inhibition ([2]; parasite line B) 10.6% | Potency (3D7) | Potency (AA1029) | Potency (AS120) | Potency (ATS189) | Potency (CP185) | Potency (CP191) | Potency (CP211) | Potency (CP217) | Potency (CP238) | Potency (CP252) | Potency (CP262) | Potency (CP265) | Potency (CP286) | Potency (Dd2) | Potency (FAB9) | Potency (N140) | Potency (P94_40) | Potency (TAB109)

CC(=O)N1CC(O)CC1C(=O)O (stereo not drawn)
inactive: Potency [1] | activity, negative = inhibition ([2]; parasite line A) -10.1% | activity, negative = inhibition ([2]; parasite line B) -6.82% | Potency (3D7) | Potency (AA1029) | Potency (AS120) | Potency (ATS189) | Potency (CP185) | Potency (CP191) | Potency (CP211) | Potency (CP217) | Potency (CP238) | Potency (CP252) | Potency (CP262) | Potency (CP265) | Potency (CP286) | Potency (Dd2) | Potency (FAB9) | Potency (N140) | Potency (P94_40) | Potency (TAB109)

CC1(C)CC1C(=O)N/C(=C/CCCCSCC(N)C(=O)O)C(=O)O (stereo not drawn)
inactive: Potency [1] | activity, negative = inhibition ([2]; parasite line A) 9.99% | activity, negative = inhibition ([2]; parasite line B) -1.88% | Potency (3D7) | Potency (AA1029) | Potency (AS120) | Potency (ATS189) | Potency (CP185) | Potency (CP191) | Potency (CP211) | Potency (CP217) | Potency (CP238) | Potency (CP252) | Potency (CP262) | Potency (CP265) | Potency (CP286) | Potency (Dd2) | Potency (FAB9) | Potency (N140) | Potency (P94_40) | Potency (TAB109)

Nc1ncn(C2C[C@H](O)[C@@H](CO)O2)c(=O)n1 (stereo partly drawn)
inactive: Potency [1] | activity, negative = inhibition ([2]; parasite line A) 2.14% | activity, negative = inhibition ([2]; parasite line B) -13.9% | Potency (3D7) | Potency (AA1029) | Potency (AS120) | Potency (ATS189) | Potency (CP185) | Potency (CP191) | Potency (CP211) | Potency (CP217) | Potency (CP238) | Potency (CP252) | Potency (CP262) | Potency (CP265) | Potency (CP286) | Potency (Dd2) | Potency (FAB9) | Potency (N140) | Potency (P94_40) | Potency (TAB109)

CC(CN1CC(=O)NC(=O)C1)N1CC(=O)NC(=O)C1 (stereo not drawn)
inactive: Potency [1] | activity, negative = inhibition ([2]; parasite line A) 1.79% | activity, negative = inhibition ([2]; parasite line B) 0.945% | Potency (3D7) | Potency (AA1029) | Potency (AS120) | Potency (ATS189) | Potency (CP185) | Potency (CP191) | Potency (CP211) | Potency (CP217) | Potency (CP238) | Potency (CP252) | Potency (CP262) | Potency (CP265) | Potency (CP286) | Potency (Dd2) | Potency (FAB9) | Potency (N140) | Potency (P94_40) | Potency (TAB109)

COc1ccc(S(=O)(=O)N2c3ccc(Cl)cc3[C@](O)(c3ccccc3Cl)[C@@H]2C(=O)N2CCC[C@H]2C(N)=O)cc1OC
inactive: Potency [1] | activity, negative = inhibition ([2]; parasite line A) -28.5% | activity, negative = inhibition ([2]; parasite line B) -6.86% | Potency (3D7) | Potency (ATS189) | Potency (CP185) | Potency (CP191) | Potency (CP211) | Potency (CP217) | Potency (CP238) | Potency (CP252) | Potency (CP262) | Potency (CP265) | Potency (CP286) | Potency (Dd2) | Potency (FAB9) | Potency (TAB109)

O=C(O)C(O)c1ccccc1 (stereo not drawn)
inactive: Potency [1] | activity, negative = inhibition ([2]; parasite line A) 2.53% | activity, negative = inhibition ([2]; parasite line B) 10.7% | Potency (3D7) | Potency (AA1029) | Potency (AS120) | Potency (ATS189) | Potency (CP185) | Potency (CP191) | Potency (CP211) | Potency (CP217) | Potency (CP238) | Potency (CP252) | Potency (CP262) | Potency (CP265) | Potency (CP286) | Potency (Dd2) | Potency (FAB9) | Potency (N140) | Potency (P94_40) | Potency (TAB109)

C[C@]12CC[C@@H]3c4ccc(O)cc4C[C@@H](CCCCCCCCCS(=O)CCCC(F)(F)C(F)(F)F)C3[C@@H]1CC[C@@H]2O (stereo partly drawn)
inactive: Potency [1] | Potency (CP262)
active: Potency ([2]; parasite line A) 11.2 µM | Potency ([2]; parasite line B) 10 µM | Potency (3D7) 10 µM | Potency (AA1029) 7.08 µM | Potency (AS120) 2.51 µM | Potency (ATS189) 7.94 µM | Potency (CP185) 8.91 µM | Potency (CP191) 7.94 µM | Potency (CP217) 8.91 µM | Potency (CP238) 7.94 µM | Potency (CP252) 8.91 µM | Potency (CP265) 11.2 µM | Potency (CP286) 11.2 µM | Potency (Dd2) 7.08 µM | Potency (FAB9) 8.91 µM | Potency (N140) 2.24 µM | Potency (P94_40) 5.62 µM | Potency (TAB109) 10 µM
